Over roughly 16,000 sequences, “rpm ratio (pull-down/input)” has its median near 0.5; the highest 2% begin near 5.5. The sample holds the highest values, similar sequences and a random draw of the others, so the mix is not that of the screen.

In this assay the target is T1, MBP-FoxP3dN (Mus musculus, UniProt Q99JB6 188-423).
T1 sequence: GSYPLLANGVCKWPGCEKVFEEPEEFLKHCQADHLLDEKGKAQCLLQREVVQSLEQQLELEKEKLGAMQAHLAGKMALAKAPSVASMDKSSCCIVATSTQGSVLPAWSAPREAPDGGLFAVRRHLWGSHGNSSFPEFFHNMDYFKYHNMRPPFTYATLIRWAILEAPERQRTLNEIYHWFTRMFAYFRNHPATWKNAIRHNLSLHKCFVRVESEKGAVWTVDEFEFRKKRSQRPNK
Briefly: PD-seq (MBP pull-down with sequencing); 20 mM Tris-HCl pH 7.5, 100 mM NaCl, 1.5 mM MgCl2, 0.4 uM protein, 0.1 uM dsDNA library, 30 min, room temperature, amylose pull-down; high values mean tight binding. The following applies: protein: recombinant; tags: His6-MBP; chain copies: 2; dsDNA, one strand shown. Put shortly:
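Binding is the reads-per-million enrichment of pull-down relative to input, pooled across replicates. For this, 0.4 µM His6-MBP-tagged mouse FoxP3 or FoxP1 fragment lacking the N-terminus, made in E. coli, was incubated with 0.1 µM Klenow-filled double-stranded degenerate DNA library for 30 min at room temperature in Tris pH 7.5 buffer with NaCl and MgCl2. Complexes bound to amylose resin were washed three times before proteinase K released the DNA for PCR barcoding and Illumina sequencing.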
Consider “GATGATTGTTCTCCCAGCTGATGAATTAGAGATGTCGAGTAAACAAATTTTCCTAATCTTTCTGTTCAAGCGCCATCTAC”, for which the binding signal was 0.424 RPM ratio (pull-down/input).
The figure for “GATGATTGTTCTCCCAGCTGATGAATTGCCACTCTCGAGTAAACAAATTTTCCTAATCTTTCTGTTCAAGCGCCATCTAC” is 1.37 RPM ratio (pull-down/input); for “GATGATTGTTCTCCCAGCTGATGAATTCCCTGCCTCGAGTAAACAAATTTTCCTAATCTTTCTGTTCAAGCGCCATCTAC” it is 0.312 RPM ratio (pull-down/input); for “GATGATTGTTCTCCCAGCTGATGAATTATTAGGTTCGAGTAAACAAATTTTCCTAATCTTTCTGTTCAAGCGCCATCTAC” it is 0.47 RPM ratio (pull-down/input).
For “GATGATTGTTCTCCCAGCTGATGAATTCTCTGTATCGAGTAAACAAATTTTCCTAATCTTTCTGTTCAAGCGCCATCTAC”, the binding signal is 0.441 RPM ratio (pull-down/input).
With “GATGATTGTTCTCCCAGCTGATGAATTTTGTTGGTCGAGTAAACAAATTTTCCTAATCTTTCTGTTCAAGCGCCATCTAC” the figure was 7.07 RPM ratio (pull-down/input); with “GATGATTGTTCTCCCAGCTGATGAATTTGCAAACTCGAGTAAACAAATTTTCCTAATCTTTCTGTTCAAGCGCCATCTAC”, 0.673 RPM ratio (pull-down/input).
With “GATGATTGTTCTCCCAGCTGATGAATTCGTGTATTCGAGTAAACAAATTTTCCTAATCTTTCTGTTCAAGCGCCATCTAC” the figure was 2.95 RPM ratio (pull-down/input); with “GATGATTGTTCTCCCAGCTGATGAATTGTTTTTGTCGAGTAAACAAATTTTCCTAATCTTTCTGTTCAAGCGCCATCTAC”, 4.16 RPM ratio (pull-down/input); with “GATGATTGTTCTCCCAGCTGATGAATTAATTATGTCGAGTAAACAAATTTTCCTAATCTTTCTGTTCAAGCGCCATCTAC”, 1.89 RPM ratio (pull-down/input).
With “GATGATTGTTCTCCCAGCTGATGAATTATGGCATTCGAGTAAACAAATTTTCCTAATCTTTCTGTTCAAGCGCCATCTAC”, the binding signal is 5.55 RPM ratio (pull-down/input).
As to “GATGATTGTTCTCCCAGCTGATGAATTCTACGCATCGAGTAAACAAATTTTCCTAATCTTTCTGTTCAAGCGCCATCTAC”, the binding signal was 0.854 RPM ratio (pull-down/input).
Regarding “GATGATTGTTCTCCCAGCTGATGAATTAGTCGGATCGAGTAAACAAATTTTCCTAATCTTTCTGTTCAAGCGCCATCTAC”, the binding signal was 0.297 RPM ratio (pull-down/input).
Regarding “GATGATTGTTCTCCCAGCTGATGAATTTGTTGATTCGAGTAAACAAATTTTCCTAATCTTTCTGTTCAAGCGCCATCTAC”, the binding signal is 7.3 RPM ratio (pull-down/input).
The figure for “GATGATTGTTCTCCCAGCTGATGAATTTTGTGCTTCGAGTAAACAAATTTTCCTAATCTTTCTGTTCAAGCGCCATCTAC” is 1.87 RPM ratio (pull-down/input).
Take “GATGATTGTTCTCCCAGCTGATGAATTTCTTTTATCGAGTAAACAAATTTTCCTAATCTTTCTGTTCAAGCGCCATCTAC”: the binding signal is 0.545 RPM ratio (pull-down/input).
As to “GATGATTGTTCTCCCAGCTGATGAATTGTTTGTTTCGAGTAAACAAATTTTCCTAATCTTTCTGTTCAAGCGCCATCTAC”, the binding signal was 7.87 RPM ratio (pull-down/input).
With “GATGATTGTTCTCCCAGCTGATGAATTGTTTGTATCGAGTAAACAAATTTTCCTAATCTTTCTGTTCAAGCGCCATCTAC” the figure was 7.73 RPM ratio (pull-down/input).
Take “GATGATTGTTCTCCCAGCTGATGAATTTGTATTATCGAGTAAACAAATTTTCCTAATCTTTCTGTTCAAGCGCCATCTAC”: the binding signal was 5.3 RPM ratio (pull-down/input).
On to “GATGATTGTTCTCCCAGCTGATGAATTCTGCATGTCGAGTAAACAAATTTTCCTAATCTTTCTGTTCAAGCGCCATCTAC”, for which the binding signal is 5.95 RPM ratio (pull-down/input).
“GATGATTGTTCTCCCAGCTGATGAATTAAATGCATCGAGTAAACAAATTTTCCTAATCTTTCTGTTCAAGCGCCATCTAC”: the binding signal was 2.36 RPM ratio (pull-down/input).
The figure for “GATGATTGTTCTCCCAGCTGATGAATTCAATTCGTCGAGTAAACAAATTTTCCTAATCTTTCTGTTCAAGCGCCATCTAC” is 0.665 RPM ratio (pull-down/input); for “GATGATTGTTCTCCCAGCTGATGAATTGTTAGTGTCGAGTAAACAAATTTTCCTAATCTTTCTGTTCAAGCGCCATCTAC” it is 4.19 RPM ratio (pull-down/input); for “GATGATTGTTCTCCCAGCTGATGAATTATGTTTGTCGAGTAAACAAATTTTCCTAATCTTTCTGTTCAAGCGCCATCTAC” it is 7.57 RPM ratio (pull-down/input).
Turning to “GATGATTGTTCTCCCAGCTGATGAATTTTGATGTTCGAGTAAACAAATTTTCCTAATCTTTCTGTTCAAGCGCCATCTAC”, the binding signal was 3.91 RPM ratio (pull-down/input).
On to “GATGATTGTTCTCCCAGCTGATGAATTCTATTTGTCGAGTAAACAAATTTTCCTAATCTTTCTGTTCAAGCGCCATCTAC”, for which the binding signal is 5.87 RPM ratio (pull-down/input).
For “GATGATTGTTCTCCCAGCTGATGAATTTATTTAGTCGAGTAAACAAATTTTCCTAATCTTTCTGTTCAAGCGCCATCTAC”, the binding signal was 5.5 RPM ratio (pull-down/input).
“GATGATTGTTCTCCCAGCTGATGAATTCCTACGGTCGAGTAAACAAATTTTCCTAATCTTTCTGTTCAAGCGCCATCTAC”: the binding signal is 0.213 RPM ratio (pull-down/input).
“GATGATTGTTCTCCCAGCTGATGAATTTTTTGATTCGAGTAAACAAATTTTCCTAATCTTTCTGTTCAAGCGCCATCTAC”: the binding signal is 0.323 RPM ratio (pull-down/input).
Regarding “GATGATTGTTCTCCCAGCTGATGAATTGTCCCGCTCGAGTAAACAAATTTTCCTAATCTTTCTGTTCAAGCGCCATCTAC”, the binding signal was 0.272 RPM ratio (pull-down/input).
With “GATGATTGTTCTCCCAGCTGATGAATTCTGTATGTCGAGTAAACAAATTTTCCTAATCTTTCTGTTCAAGCGCCATCTAC” the figure was 4.95 RPM ratio (pull-down/input).
With “GATGATTGTTCTCCCAGCTGATGAATTTTATATATCGAGTAAACAAATTTTCCTAATCTTTCTGTTCAAGCGCCATCTAC” the figure was 1.65 RPM ratio (pull-down/input).
With “GATGATTGTTCTCCCAGCTGATGAATTAAAGTGTTCGAGTAAACAAATTTTCCTAATCTTTCTGTTCAAGCGCCATCTAC” the figure was 0.592 RPM ratio (pull-down/input); with “GATGATTGTTCTCCCAGCTGATGAATTGGGCCGGTCGAGTAAACAAATTTTCCTAATCTTTCTGTTCAAGCGCCATCTAC”, 0.372 RPM ratio (pull-down/input); with “GATGATTGTTCTCCCAGCTGATGAATTTTTATTATCGAGTAAACAAATTTTCCTAATCTTTCTGTTCAAGCGCCATCTAC”, 0.779 RPM ratio (pull-down/input).
For “GATGATTGTTCTCCCAGCTGATGAATTGCTTTGGTCGAGTAAACAAATTTTCCTAATCTTTCTGTTCAAGCGCCATCTAC”, the binding signal was 1.08 RPM ratio (pull-down/input).
With “GATGATTGTTCTCCCAGCTGATGAATTGAGCAGCTCGAGTAAACAAATTTTCCTAATCTTTCTGTTCAAGCGCCATCTAC” the figure was 1.12 RPM ratio (pull-down/input).

For the origin of these results see publication PMC12820563, “FoxP3 forms a head-to-head dimer in vivo and stabilizes its multimerization on adjacent microsatellites”.
